Only a selection was taken, and hits are over-represented in it overall.
CHX counter: counter-screen hit for Shiga toxin inhibitors, cycloheximide; cell reporter, cycloheximide protein synthesis inhibition counterscreen; max response, %; actives 12% (n = 300,000); in the data active = max response mostly above about 13%, no sharp cut-off; inactive = mostly below about 14%; note: read at 38.3 µM for the half of the compounds with a filed dose; 0% is about no effect
Sm TGR inh: blocks Schistosoma mansoni thioredoxin glutathione reductase. purified TGR, DTNB reduction, TNB absorbance 405 nm. Potency, µM (titrated, usually from 114 µM), for the others: at the top dose activity change, negative = inhibition, most hits filed as inhibitors. Q962Y6. actives 3% (n = 360,000). AID 485364; note: potency is the fitted concentration of half-maximal effect; % is set by controls: 0 for no effect and ±100 for the full control effect; nearly all actives have a fitted effect of over 60% in size
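First, TGR (20 nM dispensed) and NADPH were mixed with compound. Second, a 15 min room-temperature incubation followed. Third, further NADPH and then DTNB were added to start the reaction. Finally, TNB absorbance was monitored kinetically.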
TbPYK inhibitor: blocks Trypanosoma brucei pyruvate kinase. Q57TT1. TbPYK enzyme, Kinase-Glo Plus ATP luminescence, 45 min. Potency, µM (highest dose often 76.8 µM), without a hit: at the highest dose activity, negative = inhibition, usual class: inhibitors. actives 0.12% (n = 410,000). AID 624173; note: potency is the fitted concentration of half-maximal effect; % is set by controls: 0 for no effect and ±100 for the full control effect; nearly all actives have a fitted effect of over 50% in size
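Readout: single end-point luminescence (Kinase-Glo Plus, 10 min). Reaction conditions were TbPYK/substrate plus 130 uM ADP, 45 min at RT, pH 7.2 TEA buffer. No-enzyme wells served as controls, and data were normalized before concentration-response fitting.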
FBPA Giardia inh: blocks Giardia fructose-bisphosphate aldolase activity; purified Giardia FBPA; Potency, µM (highest dose often 59.6 µM), without a hit: top-dose activity, negative = inhibition, most hits filed as inhibitors; actives 0.71% (n = 290,000); AID 2451; note: potency is the fitted concentration of half-maximal effect; % is set by controls: 0 for no effect and ±100 for the full control effect; nearly all actives have a fitted effect of over 55% in size
Target sequence (A8B2U2 whole entry, looked up): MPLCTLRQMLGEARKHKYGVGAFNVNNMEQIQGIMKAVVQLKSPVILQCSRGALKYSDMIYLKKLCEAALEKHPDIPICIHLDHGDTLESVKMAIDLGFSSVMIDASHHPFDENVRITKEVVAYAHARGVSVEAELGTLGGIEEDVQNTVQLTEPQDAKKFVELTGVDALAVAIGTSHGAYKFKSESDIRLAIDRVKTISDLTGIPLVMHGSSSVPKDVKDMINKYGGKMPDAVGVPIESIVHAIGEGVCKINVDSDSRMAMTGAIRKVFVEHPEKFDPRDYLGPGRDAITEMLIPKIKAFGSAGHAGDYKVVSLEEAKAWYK
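Giardia FBPA (40 nM reagent) was preincubated 10 min at RT with compound (up to 57.5 uM final), then substrate plus GAPDH/TPI/NAD/arsenate coupling system with diaphorase/resazurin was added; resorufin fluorescence (525/598 nm) was read after 20 min.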
LmPK inhibitor: blocks Leishmania mexicana pyruvate kinase activity; Q27686; purified LmPK, Kinase-Glo ATP luminescence, 1 h; Potency, µM (series often up to 57.5 µM), for the others: at the highest dose activity change, negative = inhibition, most hits filed as inhibitors; actives 0.37% (n = 290,000); AID 1721; note: potency is the fitted concentration of half-maximal effect; % is set by controls: 0 for no effect and ±100 for the full control effect
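Pyruvate kinase activity monitored as ATP production (luciferase luminescence). Conditions: 0.1 nM enzyme, 0.5 mM PEP, 0.1 mM ADP, 1 h, RT; normalized against uninhibited and no-enzyme wells.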
Shiga inhibitor: inhibitors of Shiga toxin in Vero cells; Vero cells, Shiga toxin protein synthesis inhibition reporter; actives 9.2% (n = 290,000); inhibition, % at 38.7 µM; in the data active = inhibition mostly above about 28%, no sharp cut-off; inactive = mostly below about 43%; note: 0% is about no effect
Numbers without * were called inactive; u = inconclusive; x = no result given; [ ] = remark or other dose. Unless noted, calls come from the whole dose curve; as a rule, active = well fitted curve in the direction sought with a large enough effect; inconclusive = small, poorly fitted or top-dose-only effect, or another doubt; inactive = no such curve, though single readings can be large; an effect the other way counts as inactive or inconclusive.

SMILES	CHX counter	Sm TGR inh	TbPYK inhibitor	FBPA Giardia inh	LmPK inhibitor	Shiga inhibitor
Cc1c(C(=O)Nc2cccc(F)c2)cnn1-c1ccccc1	39*	-1%	-7%	4%	-10%	64*
O=C(Nc1ccc2c(c1)oc1ccccc12)c1ccc(Br)o1	28	-24%[11.4 µM]	0%	-4%	1%	56
COc1ccc(-c2csc(NC(=O)c3ccccc3OC)c2C(=O)O)cc1OC	1	1%	2%	-21%	0%	x
CCOc1cc(Br)c(C2C(C(=O)OC)=C(C)NC3=C2C(=O)c2ccccc23)cc1OCC (stereo not given)	x	22µM*	0%	x	x	x
O=C(Nc1cc(Br)ccc1O)c1cc(-c2cccs2)on1	22*	-5%	0%	-3%	-2%	78*
COc1cc(C(=O)OC2CC[C@]3(C)C4CCC5[C@]6(O)CC(O)[C@]7(O)C(CN8CC(C)CCC8[C@]7(C)O)[C@]6(O)C[C@@]53O[C@]24O)cc(OC)c1OC (stereo not given in full)	x	x	x	0%	x	x
Cc1cc(=O)n(Cc2cccc(F)c2)c2c1c(C)nn2-c1cccc(F)c1	x	0%	3%	x	x	x
Cc1c(Cl)cccc1NC(=O)CN1C(=O)COc2ccc(S(=O)(=O)Nc3ccccc3)cc21	x	4%	-7%	x	x	x
O=C(O)c1ccc(NC(=S)NC(=O)c2ccc(-c3ccc(Br)cc3)o2)cc1	7	32µM*	-11%	u	2%	18
c1ccc(SCc2nc(-c3ccncc3)n[nH]2)nc1	16	-1%	6%	-4%	8%	46*
Cc1cc(C)nc(/N=C(\N)Nc2ccc(C(C)C)cc2)n1	14*	-13%	-3%	0%	0%	23
O=C(/C=C/Sc1ccccc1)c1ccc(Cl)cc1	68*	32µM*	4%	1%	-9%	116*
CSc1ccc(/C=C/C(=O)N2CCCN(C)CC2)cc1	23*	-1%	0%	0%	1%	52*
Cc1nn2c(-c3cccc(NC(=O)c4ccco4)c3)nnc2c2ccccc12	22*	-15%	1%	2%	-1%	0
Oc1ccc(C=NC2CCCCC2)c(O)c1	3	u	2%	-4%	-5%	-2
Cc1ccccc1NC(=O)C(=O)Nc1ccccc1C	23*	8%	-13%	8%	-27%	49*
CCC(=O)NC(=S)NNC(=O)c1ccc(O)cc1	23*	-2%	-6%	-9%	4%	24
CCOC(=O)C1CCCN(C2CC(=O)N(c3cccc(C)c3)C2=O)C1 (stereo not given)	-4	25µM*	4%	-21%	1%	15
CC(=O)Nc1cccc(-c2nc3ccc(NC(C)=O)cc3s2)c1	40*	x	4%	-1%	-13%	78*
O=C(Oc1ccccc1)c1cccc(C(=O)Oc2ccccc2)c1	x	x	0%[157 µM]	x	x	x
Clc1ccccc1Cn1c(/C=C/c2ccco2)nc2ccccc21	90*	32µM*	-18%	-9%	-6%	132*
COC(=O)CCc1sc(Nc2ccccc2)nc1-c1ccc(OC)cc1	23*	-20%	-5%	-7%	3%	91*
O=C(COc1ccccc1F)N1N=C(c2cccs2)CC1c1ccco1 (stereo not given)	x	25µM*	-4%	x	x	x
Cc1ccc(CN(C(=O)Cn2nnc3ccccc32)C(C(=O)NCc2ccco2)c2cccs2)cc1 (stereo not given)	19*	0%	-7%	-10%	1%	57*
COCCCn1c(SCC(=O)NCc2ccco2)nc2sc3c(c2c1=O)CCC3	-6	40µM*	5%	-1%	3%	-37
SMILES	CHX counter	Sm TGR inh	TbPYK inhibitor	FBPA Giardia inh	LmPK inhibitor	Shiga inhibitor
Cc1ccc2c(c1)C1(C=CC(=O)C=C1)CC(=O)N2C	16	x	x	-14%	x	-5
Cc1ccc(S(=O)(=O)NCC2CCC(C(=O)NCCc3ccc(Cl)cc3)CC2)cc1 (stereo not given)	x	5%	-9%	x	x	x
COc1cc2[nH]c(-c3cccc(F)c3)cc(=O)c2cc1OC	-3	-6%	-6%	6%	1%	-14
Cn1c2ccccc2c(=O)c2c(=O)n(-c3ccc(F)cc3)c(C3CCCCC3)nc21	x	x	10%	x	x	x
COc1cccc(-c2nc(NC3CCCC3)c3ccccc3n2)c1O	-1	0%	-3%	-1%	0%	7
NC(=O)c1sc2nc3c(c(-c4ccc(Cl)cc4)c2c1N)CCCC3	-3	-30%	-7%	14%	4%	-19
CCOc1ccccc1Nc1nnc(-c2cc3cc(Cl)ccc3oc2=O)s1	x	3%	1%	x	x	x
Cc1cccn2c(=O)c(C=NCCO)c(Nc3ccc(Cl)cc3)nc12	1	11%	x	-7%	1%	-19
Cc1cccc(OCC(=O)Nc2nnc(S(=O)(=O)N3CCc4ccccc43)s2)c1	-11	-4%	-6%	x	x	-11
COc1ccc(Cl)cc1NC(=O)CN(C)C(=O)c1ccc(-n2cncn2)cc1	x	x	7%	x	x	x
CCOC(=O)c1cc(-c2ccccc2)n(CCC(=O)NCCc2ccccc2)c1C	x	11%	1%	x	x	x
CC1(C)CC(=O)c2sc(NC(=O)CN3C(=O)CCC3=O)nc2C1	50*	-1%	-1%	17%	2%	74*
CC#CCC1(C(=O)OC)C(=O)NC[C@H]1c1ccccc1 (stereo not given in full)	x	x	x	-1%	x	x
CCOC(=O)c1cccc(NC(=O)N2Cc3ccccc3Oc3ncccc32)c1	x	16%	0%	x	x	x
O=C1C(Cl)=C(N2CCOCC2)C(=O)N1CCc1ccccc1	47*	0%	-6%	9%	-1%	133*
CCNC(=O)CCCOc1ccc(Cl)cc1Cl	29*	7%	-4%	4%	-1%	54*
Cn1cccc1C(=O)N1CCC2(CCCN(Cc3ccncc3)C2)CC1	x	x	-1%	5%	x	x
CCCn1c(=O)c2sccc2n2c(CCCC(=O)N3CCN(c4cccc(Cl)c4)CC3)nnc12	x	0%	1%	x	x	x
Cc1ccc(N2CC3=C(C2=O)C(c2ccc(Br)cc2)NC(=O)N3C)cc1 (stereo not given)	x	-4%	-3%	x	x	x
COc1nc(NCCO)nc(Nc2ccccc2F)n1	34*	3%	0%	4%	0%	83*
CC(=O)Nc1ccc(NC(=O)CSc2nccn2C)cc1	x	-2%	2%	x	x	x
COc1ccc(-c2noc(-c3ccc(N4CCN(c5ccccc5OC)CC4)c([N+](=O)[O-])c3)n2)cc1	x	0%	-1%	x	x	x
CCN(CC)c1ncnc2c1[nH]c1ccccc12	-3	6%	-3%	-6%	-1%	-22
C=CCOc1ccc(CNc2ccc(NC(=O)CC(C)C)cc2)cc1OC	-2	-21%	-3%	-4%	0%	-2
